Screening data from PubChem BioAssay.
Only a selection was taken, and hits are over-represented in it overall.
Dicer inh – inhibitors of human Dicer processing of pre-microRNA. Q9UPY3. cat-ELCCA pre-miR-21 Dicer processing, chemiluminescence; hits give high values. z-score at 25 µM. 47,000 tested, 6% active; in the data active means z-score above about 3, passing the limit was not always enough;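 further: plate controls were vehicle for no effect and no enzyme for full effect; higher signal means more uncleaved substrate so more Dicer inhibition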
Starred values were filed as active, the others as inactive.

SMILES	Dicer inh
COc1ccc(C2CC(=O)c3cnc4[nH]n(-c5ccccc5)c(=O)c4c3C2)cc1OC (stereo not given)	1.37
COC(=O)c1ccccc1CSc1nccc(C(F)(F)F)n1	0.43
O=C(CO/N=C/c1ccc(Cl)cc1Cl)NNC(=S)Nc1cc(Cl)ccc1Cl	5.62*
CCCC(Nc1ncnc2ccccc12)C(=O)O (stereo not given)	0.39
CN(N)C(=S)Nc1cc(Cl)ccc1Cl	1.23
Cc1ccc(Sc2c(Sc3ccc(C)cc3)c(=O)c2=O)cc1	-2.34
CC(c1ccccc1)n1c(SCCS(=O)(=O)c2ccc(F)cc2)n[nH]c1=O (stereo not given)	-0.26
O=C(NNC(=O)c1cc(Cl)cc(Cl)c1)NC(=O)c1ccccc1Cl	0.69
CCCCCn1c(NCCO)nc2c1c(=O)[nH]c(=O)n2C	3.61*
Cn1nc(-c2ccc(Cl)cc2)cc1NC(=O)Nc1ccc(OCc2ccccc2)cc1	-0.67
Cc1c(S(=O)(=O)Oc2ccccc2Cl)sc2ccc(Cl)cc12	-0.86
Cc1ccc(-c2cc3nc(-c4ccco4)cc(C(F)(F)F)n3n2)cc1	-1.33
O=C(O/N=C(\Cn1nnc(N2CCOCC2)n1)c1ccc(Cl)cc1)c1ccc(Cl)cc1Cl	0.29
CC(C)(C)NC(=S)N/N=C/c1ccccc1Cl	-0.13
Cc1ccc(-c2csc(Nc3ccc(S(N)(=O)=O)cc3)n2)cc1	7.1*
CC1CC2(CC(C)(c3csc(Nc4ccccc4)n3)OC2=O)C(=O)O1 (stereo not given)	4.91*
COc1ccc(N2C(=O)CSC2c2ccc(Cl)cc2)cc1 (stereo not given)	0.97
Cc1ccc(NS(C)(=O)=O)cc1[N+](=O)[O-]	0.26
CC1=C(C(=O)OCC(C)C)C(c2ccc(C)s2)C2=C(CC(C)(C)CC2=O)N1 (stereo not given)	2.3
COc1ccc2c(c1)CCCN2C(=O)c1c(-c2c(Cl)cccc2Cl)noc1C	-1.05
CCOC(=O)C(NC(=O)c1cccc(Cl)c1)(Nc1ccc(C)c(C)c1)C(F)(F)F (stereo not given)	2.32
CNC(=S)NNC(=O)c1ccc(Cl)cc1Cl	-1.56
CCOC(=O)c1ccc2nc(C(F)(F)F)nc(N3CC(C)OC(C)C3)c2c1 (stereo not given)	-1.6
CCOC(=O)c1c(NC(=O)Nc2cccc(Cl)c2)sc2c1C(C(=O)OCC)CC2 (stereo not given)	-2.83
CCc1c(C)nc(SCc2ccccc2C)c(C#N)c1C	0.96
SMILES	Dicer inh
CCC(CC)C(=O)Nc1nnc(COC)s1	0.06
O=C1CC(NC2CCN(c3ccc(Cl)nn3)CC2)C(=O)N1c1ccc(F)cc1 (stereo not given)	0.4
Cc1ccc(S(=O)(=O)N2CCN(S(=O)(=O)c3ccccc3)C2c2ccc(N(C)C)cc2)cc1 (stereo not given)	2.09
Cc1c(C#N)c(Sc2cccc(C(F)(F)F)c2)nc2ccccc12	-1.13
COc1ccc(S(=O)(=O)N(CCC#N)C2CCc3ccccc32)cc1OC (stereo not given)	-2
CCOc1ccc(C2c3c(oc4ccccc4c3=O)C(=O)N2c2ccc(C)cn2)cc1 (stereo not given)	3.61*
C=CCOc1cc(=O)[nH]c2ccccc12	4.68*
O=C(O)c1ccc(COCOCc2ccc(C(=O)O)o2)o1	1.59
CN1C(=O)C2(/C(=C(/O)c3ccc(Cl)cc3)C(=O)C(=O)N2CCCN2CCOCC2)c2ccccc21 (stereo not given)	10
N#CCCn1nc(-c2ccccc2)cc1NS(=O)(=O)c1ccc(Cl)c(Cl)c1	-0.37
Cc1cn2c3ccccc3nc2n1CCCO	1.93
CCN(CC)S(=O)(=O)c1ccc(Br)c2nsnc12	4.64
COCc1nnc(NC(=O)c2ccco2)s1	0.86
NN=C1c2cc(Br)ccc2-c2ccc(Br)cc21	0.31
O=C(O)C1C2C=CC3(CN(Cc4ccccc4)C(=O)C13)O2 (stereo not given)	3.2*
Cc1[nH]c(-c2ccccn2)nc(=S)c1Cl	-1.4
COc1ccc(O)c(C2=NN3C(C2)c2ccccc2OC3c2ccncc2)c1 (stereo not given)	10.5*
S=C(NC1CCCCC1)C(=S)NC1CCCCC1	-1.07
O=C(NC(Sc1ncccn1)C(=O)c1ccccc1)c1ccccc1 (stereo not given)	-0.62
COc1ccc(-c2c(C)nn3c(N)c(-c4ccc(Cl)cc4)cnc23)cc1OC	5.46
N#Cc1nc(-c2ccccc2)oc1NCc1ccccc1	6.36*
CC1(C)CC(=O)C2=C(C1)Nc1ccccc1NC2c1cccc(Br)c1 (stereo not given)	3.54*
c1ccc2[nH]c(CCCc3nc4ccccc4[nH]3)nc2c1	2.51
